Source: the supplement of paper PMC8728848
This excerpt belongs to a sample that is enriched for the strongest signals.

What was measured:
Assay in all cases: glycan array binding signal (z-score within array); higher = stronger binding
Details in all cases: glycan notation: IUPAC condensed, linker removed
[1] = target: Fuc(a1-2)Gal(b1-3)GalNAc(b1-4)[Neu5Ac(a2-3)]Gal(b1-4)Glc
Summary of the method: (§1)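 Glycan array data were curated from 3228 arrays in the Consortium for Functional Glycomics database and kept only where the protein sequence was available. Glycan names were converted to IUPAC-condensed notation, and columns mapping to the same glycan were averaged. The binding signal is a within-array Z-score, averaged across arrays of the same protein sequence at different concentrations or buffers and across linkers. Negative Z-scores can be read as non-binding.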

[2] = target: Fuc(a1-2)Gal(b1-3)[Fuc(a1-4)]GlcNAc(b1-3)[Fuc(a1-3)[Gal(b1-4)]GlcNAc(b1-6)]Gal(b1-4)Glc
Summary of the method: as §1

[3] = target: Fuc(a1-2)Gal(b1-4)GlcNAc(b1-2)Man(a1-3)[Fuc(a1-2)Gal(b1-4)GlcNAc(b1-2)Man(a1-6)]Man(b1-4)GlcNAc(b1-4)GlcNAc
Summary of the method: as §1

[4] = target: Fuc(a1-2)Gal(b1-4)GlcNAc(b1-2)Man(a1-3)[Fuc(a1-2)Gal(b1-4)GlcNAc(b1-2)Man(a1-6)]Man(b1-4)GlcNAc(b1-4)[Fuc(a1-6)]GlcNAc
Summary of the method: as §1

[5] = target: Fuc(a1-2)Gal(b1-4)GlcNAc(b1-3)Gal(b1-4)GlcNAc(b1-3)Gal(b1-4)GlcNAc
Summary of the method: as §1

[6] = target: Fuc(a1-2)Gal(b1-4)[Fuc(a1-3)]GlcNAc(b1-2)Man(a1-3)[Fuc(a1-2)Gal(b1-4)[Fuc(a1-3)]GlcNAc(b1-2)Man(a1-6)]Man(b1-4)GlcNAc(b1-4)GlcNAc
Summary of the method: as §1

[7] = target: Fuc(a1-2)Gal(b1-4)[Fuc(a1-3)]GlcNAc(b1-3)GalNAc
Summary of the method: as §1

[8] = target: Fuc(a1-2)[Gal(a1-3)]Gal(b1-4)GlcNAc
Summary of the method: as §1

[9] = target: Fuc(a1-2)[Gal(a1-3)]Gal(b1-4)GlcNAc(b1-2)Man(a1-3)[Fuc(a1-2)[Gal(a1-3)]Gal(b1-4)GlcNAc(b1-2)Man(a1-6)]Man(b1-4)GlcNAc(b1-4)GlcNAc
Summary of the method: as §1

[10] = target: Fuc(a1-2)[Gal(a1-3)]Gal(b1-4)GlcNAc(b1-2)Man(a1-3)[Fuc(a1-2)[Gal(a1-3)]Gal(b1-4)GlcNAc(b1-2)Man(a1-6)]Man(b1-4)GlcNAc(b1-4)[Fuc(a1-6)]GlcNAc
Summary of the method: as §1

[11] = target: Fuc(a1-2)[Gal(a1-3)]Gal(b1-4)[Fuc(a1-3)]GlcNAc(b1-3)GalNAc
Summary of the method: as §1

[12] = target: Fuc(a1-2)[GalNAc(a1-3)]Gal
Summary of the method: as §1

[13] = target: Fuc(a1-2)[GalNAc(a1-3)]Gal(b1-3)GalNAc(a1-3)[Fuc(a1-2)]Gal(b1-4)GlcNAc
Summary of the method: as §1

[14] = target: Gal(a1-3)Gal(b1-3)GlcNAc(b1-2)Man(a1-3)[Gal(a1-3)Gal(b1-3)GlcNAc(b1-2)Man(a1-6)]Man(b1-4)GlcNAc(b1-4)GlcNAc
Summary of the method: as §1

[15] = target: Gal(a1-3)Gal(b1-4)[Fuc(a1-3)]GlcNAc(b1-2)Man(a1-3)[Gal(a1-3)Gal(b1-4)[Fuc(a1-3)]GlcNAc(b1-2)Man(a1-6)]Man(b1-4)GlcNAc(b1-4)GlcNAc
Summary of the method: as §1

[16] = target: Gal(b1-3)GlcNAc(b1-2)Man(a1-3)[Gal(b1-3)GlcNAc(b1-2)Man(a1-6)]Man(b1-4)GlcNAc(b1-4)GlcNAc
Summary of the method: as §1

[17] = target: Gal(b1-3)GlcNAc(b1-2)Man(a1-3)[Gal(b1-3)GlcNAc(b1-2)Man(a1-6)]Man(b1-4)GlcNAc(b1-4)[Fuc(a1-6)]GlcNAc
Summary of the method: as §1

[18] = target: Gal(b1-3)[Fuc(a1-4)]GlcNAc(b1-3)Gal(b1-4)GlcNAc
Summary of the method: as §1

[19] = target: Gal(b1-3)[Neu5Ac(a2-6)]GlcNAc(b1-6)Gal(b1-4)Glc
Summary of the method: as §1

[20] = target: Gal(b1-4)GlcNAc(b1-3)Gal(b1-4)GlcNAc
Summary of the method: as §1

Gal4S(b1-4)GlcNAc = target: Gal4S(b1-4)GlcNAc
Summary of the method: as §1

Gal6S(b1-3)GlcNAc = target: Gal6S(b1-3)GlcNAc
Summary of the method: as §1

[21] = target: GalNAc(b1-3)Gal(a1-6)Gal(b1-4)Glc
Summary of the method: as §1

GalNAc(b1-4)GlcNAc = target: GalNAc(b1-4)GlcNAc
Summary of the method: as §1

GlcA(b1-3)GlcNAc = target: GlcA(b1-3)GlcNAc
Summary of the method: as §1

[22] = target: GlcNAc(a1-4)Gal(b1-4)GalNAc
Summary of the method: as §1

[23] = target: GlcNAc(a1-4)Gal(b1-4)GlcNAc(b1-3)Gal(b1-4)[Fuc(a1-3)]GlcNAc(b1-3)Gal(b1-4)[Fuc(a1-3)]GlcNAc
Summary of the method: as §1

[24] = target: GlcNAc(b1-4)[GlcNAc(b1-6)]GalNAc
Summary of the method: as §1

Man(a1-3)[Man(a1-6)]Man = target: Man(a1-3)[Man(a1-6)]Man
Summary of the method: as §1

[25] = target: Neu5Ac(a2-3)Gal(b1-3)[Neu5Ac(a2-3)Gal(b1-4)]GlcNAc
Summary of the method: as §1

[26] = target: Neu5Ac(a2-3)Gal(b1-4)GlcNAc(b1-3)Gal(b1-4)GlcNAc
Summary of the method: as §1

[27] = target: Neu5Ac(a2-3)Gal(b1-4)[Fuc(a1-3)]GlcNAc(b1-3)GalNAc
Summary of the method: as §1

[28] = target: Neu5Ac(a2-6)Gal(b1-4)GlcNAc(b1-2)Man(a1-3)[Man(a1-6)]Man(b1-4)GlcNAc(b1-4)GlcNAc
Summary of the method: as §1

[29] = target: Neu5Ac(a2-6)Gal(b1-4)GlcNAc(b1-2)Man(a1-6)[GlcNAc(b1-2)Man(a1-3)]Man(b1-4)GlcNAc(b1-4)GlcNAc
Summary of the method: as §1

[30] = target: Neu5Ac(a2-6)Gal(b1-4)GlcNAc(b1-3)Gal(b1-4)GlcNAc(b1-3)Gal(b1-4)GlcNAc
Summary of the method: as §1

[31] = target: Neu5Ac(a2-6)Gal(b1-4)GlcNAc(b1-3)GalNAc
Summary of the method: as §1

B1: Gal 2 (Canis lupus) (protein)
chain: MSGKFEVMNMDMKLGGTLKIKGKIAGDADGFVINLGQGSDKLNLHFNPRFHESVIVCNSRNWGQEQRDKHMCFSPGSEVKFTVTFENDGFKVKLPDGHQLTFPNRLGHSHLSYLGVQGGLKVSSFKIE
For B1, the “glycan array binding signal (z-score)” value [1] was -0.028, the “glycan array binding signal (z-score)” value [2] was 0.019 and the “glycan array binding signal (z-score)” value [3] was 1.43. For the same binder, the “glycan array binding signal (z-score)” value [4] was 0.046, the “glycan array binding signal (z-score)” value [5] was -0.156 and the “glycan array binding signal (z-score)” value [6] was 0.795. For the same binder, the “glycan array binding signal (z-score)” value [7] was 0.409, the “glycan array binding signal (z-score)” value [8] was 0.681 and the “glycan array binding signal (z-score)” value [9] was 15.5. For the same binder, the “glycan array binding signal (z-score)” value [10] was 6.28, the “glycan array binding signal (z-score)” value [11] was 0.088 and the “glycan array binding signal (z-score)” value [12] was -0.339. The “glycan array binding signal (z-score)” value [13] was -0.173, the “glycan array binding signal (z-score)” value [14] was 0.082 and the “glycan array binding signal (z-score)” value [15] was 0.339. The “glycan array binding signal (z-score)” value [16] was 0.14, the “glycan array binding signal (z-score)” value [17] was 0.051 and the “glycan array binding signal (z-score)” value [18] was 0.099. The “glycan array binding signal (z-score)” value [19] was -0.068, the “glycan array binding signal (z-score)” value [20] was -0.157 and the “glycan array binding signal (z-score)” value (Gal4S(b1-4)GlcNAc) was 1.7. For the same binder, the “glycan array binding signal (z-score)” value (Gal6S(b1-3)GlcNAc) was -0.457, the “glycan array binding signal (z-score)” value [21] was 0.131 and the “glycan array binding signal (z-score)” value (GalNAc(b1-4)GlcNAc) was -0.029. The “glycan array binding signal (z-score)” value (GlcA(b1-3)GlcNAc) was 2.91, the “glycan array binding signal (z-score)” value [22] was -0.278 and the “glycan array binding signal (z-score)” value [23] was 1.2. For the same binder, the “glycan array binding signal (z-score)” value [24] was -0.114, the “glycan array binding signal (z-score)” value (Man(a1-3)[Man(a1-6)]Man) was 0.15 and the “glycan array binding signal (z-score)” value [25] was -0.369. For the same binder, the “glycan array binding signal (z-score)” value [26] was 0.01, the “glycan array binding signal (z-score)” value [27] was 1.21 and the “glycan array binding signal (z-score)” value [28] was -0.076. For the same binder, the “glycan array binding signal (z-score)” value [29] was -0.361, the “glycan array binding signal (z-score)” value [30] was -0.293 and the “glycan array binding signal (z-score)” value [31] was 0.102.
